# Results taken from the supplement of paper PMC4466140.
# Legend:
# Assay in all cases: SPOT peptide array binding signal intensity (averaged, normalized) (arbitrary units (background-subtracted, floor 0; scale differs between SH3 domains)); higher = stronger binding of the SH3 domain to the peptide
# CaNbp2 = molecular target: CaNbp2
# Summary of the method: (§1)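 E. coli BL21(DE3) was used to express GST-fused SH3 domains from four yeast species, which were then purified on glutathione Sepharose. These were incubated at 10 μg/ml in TBS-based blocking buffer overnight at 4°C on cellulose membranes carrying synthetic 15-mer peptides, in which cysteines were replaced by serines. Binding signal is the replicate average of normalized, background-subtracted spot intensity, in arbitrary units that differ between domains.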
# CaRvs167 = molecular target: CaRvs167
# Summary of the method: as §1
# CaRvs167-3 = molecular target: CaRvs167-3
# Summary of the method: as §1
# CaSho1 = molecular target: CaSho1
# Summary of the method: as §1
# CaSla1-D1-D2 = molecular target: CaSla1-D1-D2
# Summary of the method: as §1
# CaSla1-D3 = molecular target: CaSla1-D3
# Summary of the method: as §1
# ScAbp1 = molecular target: ScAbp1
# Summary of the method: as §1
# ScBbc1 = molecular target: ScBbc1
# Summary of the method: as §1
# ScBem1-D1 = molecular target: ScBem1-D1
# Summary of the method: as §1
# ScBzz1-D1 = molecular target: ScBzz1-D1
# Summary of the method: as §1
# ScBzz1-D2 = molecular target: ScBzz1-D2
# Summary of the method: as §1
# ScCyk3 = molecular target: ScCyk3
# Summary of the method: as §1
# ScFus1 = molecular target: ScFus1
# Summary of the method: as §1
# ScHof1 = molecular target: ScHof1
# Summary of the method: as §1
# ScHse1 = molecular target: ScHse1
# Summary of the method: as §1
# ScLsb1 = molecular target: ScLsb1
# Summary of the method: as §1
# ScLsb2 = molecular target: ScLsb2
# Summary of the method: as §1
# ScLsb3 = molecular target: ScLsb3
# Summary of the method: as §1
# ScLsb4 = molecular target: ScLsb4
# Summary of the method: as §1
# ScMyo3 = molecular target: ScMyo3
# Summary of the method: as §1
# ScMyo5 = molecular target: ScMyo5
# Summary of the method: as §1
# ScNbp2 = molecular target: ScNbp2
# Summary of the method: as §1
# ScPex13 = molecular target: ScPex13
# Summary of the method: as §1
# ScRvs167 = molecular target: ScRvs167
# Summary of the method: as §1
# ScSho1 = molecular target: ScSho1
# Summary of the method: as §1
# ScSla1-D1-D2 = molecular target: ScSla1-D1-D2
# Summary of the method: as §1
# ScSla1-D3 = molecular target: ScSla1-D3
# Summary of the method: as §1
# SpAbp1-D1 = molecular target: SpAbp1-D1
# Summary of the method: as §1
# SpBbc1 = molecular target: SpBbc1
# Summary of the method: as §1
# SpBzz1-D1 = molecular target: SpBzz1-D1
# Summary of the method: as §1
# SpBzz1-D2 = molecular target: SpBzz1-D2
# Summary of the method: as §1
# SpCyk3 = molecular target: SpCyk3
# Summary of the method: as §1
# SpHof1 = molecular target: SpHof1
# Summary of the method: as §1
# SpHof1-2 = molecular target: SpHof1-2
# Summary of the method: as §1
# SpHof1-3 = molecular target: SpHof1-3
# Summary of the method: as §1
# SpHse1 = molecular target: SpHse1
# Summary of the method: as §1
# SpLsb1 = molecular target: SpLsb1
# Summary of the method: as §1
# SpLsb4 = molecular target: SpLsb4
# Summary of the method: as §1
# SpMyo1 = molecular target: SpMyo1
# Summary of the method: as §1
# SpNbp2 = molecular target: SpNbp2
# Summary of the method: as §1
# SpPex13 = molecular target: SpPex13
# Summary of the method: as §1
# SpRvs167 = molecular target: SpRvs167
# Summary of the method: as §1
# SpSla1-D1-D2 = molecular target: SpSla1-D1-D2
# Summary of the method: as §1
# SpSla1-D3 = molecular target: SpSla1-D3
# Summary of the method: as §1
binder,measurement,setting,value
APKREAPKPPANTSP,SPOT peptide array binding signal intensity,CaNbp2,1520
same,SPOT peptide array binding signal intensity,CaRvs167,0.5
same,SPOT peptide array binding signal intensity,CaRvs167-3,2
same,SPOT peptide array binding signal intensity,CaSho1,≤ 0
same,SPOT peptide array binding signal intensity,CaSla1-D1-D2,106
same,SPOT peptide array binding signal intensity,CaSla1-D3,0.25
same,SPOT peptide array binding signal intensity,ScAbp1,≤ 0
same,SPOT peptide array binding signal intensity,ScBbc1,156
same,SPOT peptide array binding signal intensity,ScBem1-D1,4.5
same,SPOT peptide array binding signal intensity,ScBzz1-D1,348
same,SPOT peptide array binding signal intensity,ScBzz1-D2,5
same,SPOT peptide array binding signal intensity,ScCyk3,≤ 0
same,SPOT peptide array binding signal intensity,ScFus1,≤ 0
same,SPOT peptide array binding signal intensity,ScHof1,≤ 0
same,SPOT peptide array binding signal intensity,ScHse1,≤ 0
same,SPOT peptide array binding signal intensity,ScLsb1,≤ 0
same,SPOT peptide array binding signal intensity,ScLsb2,≤ 0
same,SPOT peptide array binding signal intensity,ScLsb3,4.5
same,SPOT peptide array binding signal intensity,ScLsb4,≤ 0
same,SPOT peptide array binding signal intensity,ScMyo3,616
same,SPOT peptide array binding signal intensity,ScMyo5,414
same,SPOT peptide array binding signal intensity,ScNbp2,1140
same,SPOT peptide array binding signal intensity,ScPex13,47.8
same,SPOT peptide array binding signal intensity,ScRvs167,1
same,SPOT peptide array binding signal intensity,ScSho1,≤ 0
same,SPOT peptide array binding signal intensity,ScSla1-D1-D2,738
same,SPOT peptide array binding signal intensity,ScSla1-D3,16.2
same,SPOT peptide array binding signal intensity,SpAbp1-D1,15
same,SPOT peptide array binding signal intensity,SpBbc1,1
same,SPOT peptide array binding signal intensity,SpBzz1-D1,86
same,SPOT peptide array binding signal intensity,SpBzz1-D2,0.25
same,SPOT peptide array binding signal intensity,SpCyk3,≤ 0
same,SPOT peptide array binding signal intensity,SpHof1,≤ 0
same,SPOT peptide array binding signal intensity,SpHof1-2,≤ 0
same,SPOT peptide array binding signal intensity,SpHof1-3,6.25
same,SPOT peptide array binding signal intensity,SpHse1,3.5
same,SPOT peptide array binding signal intensity,SpLsb1,≤ 0
same,SPOT peptide array binding signal intensity,SpLsb4,≤ 0
same,SPOT peptide array binding signal intensity,SpMyo1,1270
same,SPOT peptide array binding signal intensity,SpNbp2,1
same,SPOT peptide array binding signal intensity,SpPex13,≤ 0
same,SPOT peptide array binding signal intensity,SpRvs167,2.67
same,SPOT peptide array binding signal intensity,SpSla1-D1-D2,≤ 0
same,SPOT peptide array binding signal intensity,SpSla1-D3,0.5
